# Measurements published in PubChem BioAssay (NCATS).
# “And” between values parts separate entries of the source, which are not always exact repeats. Equal values may be shown once. Inconclusive results are not listed. Where a call stands in place of a potency, no number is given. The source made the active and inactive calls. Unless noted, calls come from the whole dose curve; as a rule, active = well fitted curve in the direction sought with a large enough effect; inconclusive = small, poorly fitted or top-dose-only effect, or another doubt; inactive = no such curve, though single readings can be large; an effect the other way counts as inactive or inconclusive.
# What was measured:
# [1] = qHTS assay for small molecule antagonists of retinoid X receptor alpha signaling (AID 588546; active = well fitted inhibition curve with a large enough effect in the signal ratio, with a control signal flat, not every such curve was filed as active; the % refers to the signal ratio;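 note: cells stimulated with 9-cis-retinoic acid as agonist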); details: HEK293T RXRa-UAS-bla, beta-lactamase ratio, antagonist mode; measured here: W530 green channel, cytotoxicity proxy
# Method in brief: (§1)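 Beta-lactamase reporter inhibition, read as CCF4 fluorescence ratio (ex 405, em 460/530 nm) after 2 h at RT. HEK293T UAS-bla cells, 2500/well, were stimulated with 9-cis-RA at 500 or 100 nM final alongside test compound for 18 h at 37 C.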
# [2] = target: Retinoic acid receptor RXR-alpha (Homo sapiens) (UniProt P19793); experiment: as above; details: HEK293T RXRa-UAS-bla, beta-lactamase ratio, antagonist mode
# Method in brief: as §1
# [3] = target: Thyroid hormone receptor beta (Homo sapiens) (UniProt P10828); experiment: qHTS assay for small molecule antagonists of thyroid hormone receptor beta signaling (AID 588547; active = well fitted inhibition curve with a large enough effect in the signal ratio, with a control signal flat, not every such curve was filed as active; the % refers to the signal ratio;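 note: cells stimulated with 0.4 nM T3 agonist during compound exposure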); details: TR-UAS-bla HEK293, beta-lactamase ratio, antagonist mode, 18 h
# Method in brief: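 Inhibition of T3-driven (0.4nM final) beta-lactamase reporter activity was measured over 0.59 nM to 92 uM compound after 18 h at 37 C. The cells were GripTite HEK293 TR-UAS-bla in charcoal/dextran-stripped serum, with CCF4 ratio read-out and IC50 from Hill fits.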
# [4] = target: Voltage-gated inwardly rectifying potassium channel KCNH2 (Homo sapiens) (UniProt Q12809); experiment: qHTS Assay for Small Molecule Inhibitors of the Human hERG Channel Activity (AID 588834); details: U2OS BacMam hERG, FluxOR thallium flux fluorescence; series mostly up to 46.1 µM;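 note: top concentration of the series differs between compounds; lower thallium flux fluorescence means stronger hERG block; nearly all actives have a fitted effect of over 50% in size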
# Method in brief: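 Thallium serves as surrogate for K+ influx through BacMam-delivered hERG in U2OS cells. Compounds are added for about 10 minutes after dye loading; stimulation buffer then starts flux, monitored kinetically on FDSS.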
# [5] = S16 Schwann cell viability assay (CellTiter-Glo assay) (AID 624031); details: S16 rat Schwann cells viability, 24 h; series mostly up to 57.5 µM;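 note: cellular ATP luminescence as a viability measure; nearly all actives have a fitted effect of over 70% in size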
# Method in brief: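 Luminescent ATP read-out (CellTiter-Glo) after 24 h compound exposure of native S16 rat Schwann cells at 37 °C. Signals were normalized between cell-free wells and DMSO-treated cells, set as 0% activity.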
# [6] = S16 Schwann cell PMP22 intronic element firefly luciferase assay (AID 624032); details: S16 rat Schwann cells, PMP22 element FLuc, 24 h; series mostly up to 57.5 µM; note: nearly all actives have a fitted effect of over 30% in size; note: potency is the fitted concentration of half-maximal effect
# Method in brief: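 Luciferase reporter of PMP22 intronic-element expression in stably transfected S16 rat Schwann cells, read by ONE-Glo luminescence after 24 h compound exposure at 37 C. Activity scaled between DMSO (0%) and positive-control PTC124; concentration-effect curves quality-classified.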
# [7] = target: Glutaminase kidney isoform, mitochondrial (Homo sapiens) (UniProt O94925); experiment: qHTS for Inhibitors of Glutaminase (GLS): LOPAC Validation (AID 624146); details: glutaminase enzyme activity inhibition; series mostly up to 46.1 µM;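 note: glutamate product detected by oxidase and peroxidase coupled Amplex red fluorescence gain; nearly all actives have a fitted effect of over 60% in size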
# Method in brief: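 hKGA in 45 mM KH2PO4 pH 8.2, 0.02% Tween-20 with pin-transferred compounds; 1 mM L-glutamine (stock) plus glutamate oxidase/HRP/Amplex Red coupling added. Fluorescence read initially and after 30 min at RT.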
# [8] = S16 Schwann cell PMP22 intronic element beta-lactamase assay (AID 624044; calls by dose curve; note: nearly all actives have a fitted effect of over 15% in size; note: potency is the fitted concentration of half-maximal effect); details: S16 rat Schwann cells, PMP22 element beta-lactamase FRET, 24 h; series mostly up to 38.3 µM
# Method in brief: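 Beta-lactamase reporter under a PMP22 intronic regulatory element in stable S16 rat Schwann cells; 24 h compound exposure. 460 nm blue signal normalized between DMSO (0%) and potassium clavulanate, with 535 nm FRET tracking viability; curves classed by r2 and response.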
# [9] = target: Luciferin 4-monooxygenase (Photinus pyralis) (UniProt P08659); experiment: Biochemical firefly luciferase enzyme assay for NPC (AID 624030);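 note: purified P. pyralis luciferase at 10 nM with luciferin and ATP substrate; nearly all actives have a fitted effect of over 70% in size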; details: purified P. pyralis luciferase, luminescence, 5 min; series mostly up to 58.6 µM
# Method in brief: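 Direct inhibition of firefly luciferase enzyme (10 nM final, 50 mM Tris Acetate) assessed by luminescence within 5 minutes. Percent activity scaled between DMSO and PTC124 positive control, with concentration-effect curves classified by fit quality and response.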
# [10] = qHTS of Trypanosoma Brucei Inhibitors: LOPAC Validation (AID 624147); details: purified enzyme assay, luminescence, 45 min; series mostly up to 57.5 µM
# Method in brief: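 Enzyme and substrate buffer are dispensed first and compound is pin-transferred. ADP at 130 uM final then starts the reaction, which runs 45 min at room temperature. Detection reagent is added for 10 min before luminescence is imaged.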
# Retinoic acid receptor RXR-alpha (Homo sapiens), sequence (P19793 whole entry, looked up): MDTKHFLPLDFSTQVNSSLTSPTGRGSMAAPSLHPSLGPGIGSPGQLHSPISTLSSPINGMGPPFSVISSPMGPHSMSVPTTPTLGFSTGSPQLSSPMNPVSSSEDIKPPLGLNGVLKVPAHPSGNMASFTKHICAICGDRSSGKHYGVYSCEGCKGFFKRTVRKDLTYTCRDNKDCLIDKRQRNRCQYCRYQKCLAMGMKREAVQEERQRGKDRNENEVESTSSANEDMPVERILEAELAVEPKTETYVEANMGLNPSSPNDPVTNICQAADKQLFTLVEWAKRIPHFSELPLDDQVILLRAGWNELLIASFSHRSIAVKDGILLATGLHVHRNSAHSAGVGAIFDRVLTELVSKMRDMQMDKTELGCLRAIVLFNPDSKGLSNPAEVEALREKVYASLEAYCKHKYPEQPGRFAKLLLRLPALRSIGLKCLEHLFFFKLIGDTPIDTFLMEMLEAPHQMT
# Thyroid hormone receptor beta (Homo sapiens), sequence (P10828 whole entry, looked up): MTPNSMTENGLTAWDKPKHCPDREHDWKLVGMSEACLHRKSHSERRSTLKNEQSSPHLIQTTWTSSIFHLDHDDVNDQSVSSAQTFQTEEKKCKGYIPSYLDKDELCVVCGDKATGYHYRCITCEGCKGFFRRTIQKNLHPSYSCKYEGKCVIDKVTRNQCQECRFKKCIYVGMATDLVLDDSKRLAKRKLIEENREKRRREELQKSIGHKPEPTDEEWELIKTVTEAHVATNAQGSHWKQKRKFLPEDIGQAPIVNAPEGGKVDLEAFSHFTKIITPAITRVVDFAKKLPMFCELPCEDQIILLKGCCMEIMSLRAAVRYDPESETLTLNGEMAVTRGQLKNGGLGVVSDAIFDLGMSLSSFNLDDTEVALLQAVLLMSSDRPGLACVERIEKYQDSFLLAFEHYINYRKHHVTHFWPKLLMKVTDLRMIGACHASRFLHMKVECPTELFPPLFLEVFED
# Voltage-gated inwardly rectifying potassium channel KCNH2 (Homo sapiens), sequence (Q12809 whole entry, looked up): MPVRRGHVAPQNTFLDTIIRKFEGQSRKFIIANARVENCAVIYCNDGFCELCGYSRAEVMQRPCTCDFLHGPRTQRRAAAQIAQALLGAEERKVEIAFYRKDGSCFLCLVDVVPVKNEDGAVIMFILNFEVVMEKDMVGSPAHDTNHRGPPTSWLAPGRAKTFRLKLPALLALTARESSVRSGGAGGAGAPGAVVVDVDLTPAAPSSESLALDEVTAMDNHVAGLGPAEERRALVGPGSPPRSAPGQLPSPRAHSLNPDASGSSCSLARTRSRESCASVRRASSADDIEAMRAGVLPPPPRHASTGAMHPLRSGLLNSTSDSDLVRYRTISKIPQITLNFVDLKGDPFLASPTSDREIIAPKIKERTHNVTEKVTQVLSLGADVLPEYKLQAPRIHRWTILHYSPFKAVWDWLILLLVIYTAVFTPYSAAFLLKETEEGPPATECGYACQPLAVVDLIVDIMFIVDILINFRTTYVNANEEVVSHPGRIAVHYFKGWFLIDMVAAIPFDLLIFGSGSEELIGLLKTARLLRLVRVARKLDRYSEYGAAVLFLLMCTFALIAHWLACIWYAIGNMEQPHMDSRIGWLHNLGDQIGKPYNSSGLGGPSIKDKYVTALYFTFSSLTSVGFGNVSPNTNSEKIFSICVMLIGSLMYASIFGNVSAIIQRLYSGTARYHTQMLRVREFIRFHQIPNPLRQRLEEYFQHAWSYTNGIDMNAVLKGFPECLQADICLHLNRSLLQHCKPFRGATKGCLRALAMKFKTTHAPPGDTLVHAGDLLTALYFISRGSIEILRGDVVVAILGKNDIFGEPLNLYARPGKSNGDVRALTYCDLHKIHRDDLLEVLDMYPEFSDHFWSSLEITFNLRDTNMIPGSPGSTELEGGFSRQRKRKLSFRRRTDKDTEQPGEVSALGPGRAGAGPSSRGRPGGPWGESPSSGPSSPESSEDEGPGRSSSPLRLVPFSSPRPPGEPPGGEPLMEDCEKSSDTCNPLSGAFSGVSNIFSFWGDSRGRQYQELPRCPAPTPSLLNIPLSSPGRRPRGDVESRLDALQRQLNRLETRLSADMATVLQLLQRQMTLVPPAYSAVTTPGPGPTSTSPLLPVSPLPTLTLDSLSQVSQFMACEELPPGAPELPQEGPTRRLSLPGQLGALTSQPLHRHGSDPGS
# Glutaminase kidney isoform, mitochondrial (Homo sapiens), sequence (O94925 whole entry, looked up, canonical isoform): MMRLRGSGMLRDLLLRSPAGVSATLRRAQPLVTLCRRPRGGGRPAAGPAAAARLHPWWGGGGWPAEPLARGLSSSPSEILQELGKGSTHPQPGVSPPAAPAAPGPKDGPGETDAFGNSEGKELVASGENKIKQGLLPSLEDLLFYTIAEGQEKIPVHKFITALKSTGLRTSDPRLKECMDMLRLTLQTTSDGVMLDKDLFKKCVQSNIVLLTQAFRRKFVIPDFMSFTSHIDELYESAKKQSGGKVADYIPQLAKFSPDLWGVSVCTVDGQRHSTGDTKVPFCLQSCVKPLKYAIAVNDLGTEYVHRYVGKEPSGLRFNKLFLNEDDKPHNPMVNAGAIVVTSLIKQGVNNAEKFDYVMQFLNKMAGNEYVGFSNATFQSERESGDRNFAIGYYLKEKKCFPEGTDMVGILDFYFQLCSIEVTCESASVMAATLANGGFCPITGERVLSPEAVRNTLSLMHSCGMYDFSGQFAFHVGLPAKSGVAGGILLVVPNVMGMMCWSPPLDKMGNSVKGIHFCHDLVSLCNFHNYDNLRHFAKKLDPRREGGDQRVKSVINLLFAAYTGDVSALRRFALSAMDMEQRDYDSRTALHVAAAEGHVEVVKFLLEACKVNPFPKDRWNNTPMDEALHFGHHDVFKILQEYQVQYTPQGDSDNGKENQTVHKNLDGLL
# Luciferin 4-monooxygenase (Photinus pyralis), sequence (P08659 whole entry, looked up): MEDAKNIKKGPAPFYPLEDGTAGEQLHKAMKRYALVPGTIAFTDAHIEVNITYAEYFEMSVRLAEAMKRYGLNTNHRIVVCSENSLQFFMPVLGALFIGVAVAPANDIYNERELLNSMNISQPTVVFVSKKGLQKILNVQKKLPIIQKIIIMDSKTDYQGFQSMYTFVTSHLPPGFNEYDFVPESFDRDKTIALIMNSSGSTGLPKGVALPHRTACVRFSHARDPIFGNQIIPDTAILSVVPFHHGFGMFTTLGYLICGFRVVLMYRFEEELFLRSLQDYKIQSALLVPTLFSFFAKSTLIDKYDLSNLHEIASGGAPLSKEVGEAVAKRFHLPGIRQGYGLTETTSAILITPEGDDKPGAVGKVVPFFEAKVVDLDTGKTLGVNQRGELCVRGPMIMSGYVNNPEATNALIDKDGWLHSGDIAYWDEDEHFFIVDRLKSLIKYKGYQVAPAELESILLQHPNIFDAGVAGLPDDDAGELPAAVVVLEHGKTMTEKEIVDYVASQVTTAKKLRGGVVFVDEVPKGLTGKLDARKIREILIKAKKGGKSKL
compound,measurement,setting,value
C[C@]12C[C@H](O)[C@H]3[C@@H](CCC4=CC(=O)CC[C@@]43C)[C@@H]1CC[C@@H]2C(=O)CO,max response,[1],12.2%
same,max response,[2],9.95% (inactive)
same,activity change % (negative = inhibition),[3],-13.1% (inactive)
same,Potency,[4],inactive
same,Potency,[5],inactive
same,Potency,[6],inactive
same,Potency,[7],inactive
[Cl][In]([Cl])[Cl],max response,[1],-2.25%
same,max response,[2],17.5% (inactive)
same,activity change % (negative = inhibition),[3],2% (inactive)
same,Potency,[4],inactive
same,Potency,[5],inactive
same,Potency,[8],inactive
O=C(O)[C@H](O)c1ccccc1,Potency,[4],inactive
NCCNCCNCCN,max response,[1],-7.08%
same,max response,[2],10.1% (inactive)
same,activity change % (negative = inhibition),[3],-6.32% (inactive)
same,Potency,[4],inactive
same,Potency,[9],inactive
same,Potency,[5],inactive
CC(CN1c2ccccc2Sc2ccccc21)N(C)C (centres undefined),activity change % (negative = inhibition),[3],-18.5% (inactive)
same,Potency,[5],inactive
same,Potency,[8],inactive
COC(=O)C1=C(C)NC(C)=C(C(=O)OC)C1c1ccccc1[N+](=O)[O-],max response,[1],8.81%
same,max response,[2],23.4% (inactive)
same,activity change % (negative = inhibition),[3],-6% (inactive)
same,Potency,[9],inactive
same,Potency,[5],inactive
same,Potency,[8],inactive
COc1ccccc1O,max response,[1],-10.5% and -8.87% and -4.21%
same,max response,[2],0.752% (inactive) and 5.31% (inactive) and 3.65% (inactive)
same,activity change % (negative = inhibition),[3],8.27% (inactive) and 8.42% (inactive) and 1.01% (inactive)
same,Potency,[4],inactive
same,Potency,[5],inactive
NC(=O)c1ncn([C@@H]2O[C@H](CO)[C@@H](O)[C@H]2O)n1,activity change % (negative = inhibition),[3],-19.8% (inactive)
same,Potency,[4],inactive
same,Potency,[7],inactive
Nc1ccc(S(=O)(=O)Nc2nccs2)cc1,max response,[1],-9.52%
same,max response,[2],19.3% (inactive)
same,Potency,[4],inactive
same,Potency,[5],inactive
same,Potency,[6],inactive
C/C(=C(\CCOP(=O)(O)O)SC(=O)c1ccccc1)N(C=O)Cc1cnc(C)nc1N,Potency,[4],inactive
CC(=O)O[C@@]12CO[C@@H]1C[C@H](O)[C@@]1(C)C(=O)[C@H](O)C3=C(C)[C@@H](OC(=O)[C@H](O)[C@@H](NC(=O)OC(C)(C)C)c4ccccc4)C[C@@](O)([C@@H](OC(=O)c4ccccc4)[C@H]21)C3(C)C,Potency,[4],inactive
OCC(CO)N[C@H]1C[C@](O)(CO)[C@@H](O)[C@H](O)[C@H]1O,Potency,[4],inactive
CC1(C)Oc2ccc(C#N)cc2[C@@H](N2CCCC2=O)[C@@H]1O,Potency,[4],inactive
CC1(C)[C@@H]2CC[C@@]1(C)C(=O)C2,max response,[1],1.15%
same,max response,[2],2.47% (inactive)
same,activity change % (negative = inhibition),[3],-4.32% (inactive)
same,Potency,[4],inactive
same,Potency,[9],inactive
same,Potency,[5],inactive
same,Potency,[6],2.56 µM (active)
same,Potency,[8],9.99 µM (active)
NCCNCCNCCNCCN,max response,[1],-6.87%
same,max response,[2],-26.1% (inactive)
same,activity change % (negative = inhibition),[3],-25.9% (inactive) and -19% (inactive)
same,Potency,[4],inactive
same,Potency,[9],inactive
same,Potency,[5],inactive
same,Potency,[6],inactive
[O-][n+]1cccc(CO)c1,Potency,[4],inactive
COc1ccc(Cl)cc1C(=O)NCCc1ccc(S(=O)(=O)NC(=O)NC2CCCCC2)cc1,max response,[1],15.3%
same,max response,[2],-9.84% (inactive)
same,activity change % (negative = inhibition),[3],12.2% (inactive)
same,Potency,[5],inactive
same,Potency,[8],inactive
same,Potency,[7],inactive
CCCCOC(=O)c1ccc(O)cc1,max response,[1],-11.5% and -9.16%
same,max response,[2],-15.2% (inactive) and -3.16% (inactive)
same,activity change % (negative = inhibition),[3],-4.41% (inactive) and 2.19% (inactive)
same,Potency,[4],inactive
same,Potency,[5],inactive
same,Potency,[8],inactive
O=S(=O)(O)NC1CCCCC1,max response,[1],-8.27%
same,max response,[2],5.18% (inactive)
same,activity change % (negative = inhibition),[3],6.74% (inactive)
same,Potency,[4],inactive
same,Potency,[9],inactive
same,Potency,[5],inactive
same,Potency,[6],inactive
Cc1cc2nc3c(=O)[nH]c(=O)nc-3n(C[C@H](O)[C@H](O)[C@H](O)CO)c2cc1C,activity change % (negative = inhibition),[3],-25% (inactive)
CCCc1c(OCCCCc2nn[nH]n2)ccc(C(C)=O)c1O,max response,[1],22.4%
same,max response,[2],3.05% (inactive)
same,Potency,[4],inactive
same,Potency,[8],inactive
CC(O)CN(CCN(CC(C)O)CC(C)O)CC(C)O (centres undefined),max response,[1],-7.75%
same,max response,[2],-14.1% (inactive)
same,Potency,[4],inactive
same,Potency,[9],inactive
same,Potency,[5],inactive
same,Potency,[6],inactive
C[C@]12CC[C@@H]3c4ccc(O)cc4CC[C@H]3[C@@H]1CCC2=O,max response,[1],4.88%
same,max response,[2],-13% (inactive)
same,activity change % (negative = inhibition),[3],17.6% (inactive)
same,Potency,[4],inactive
same,Potency,[7],inactive
same,outcome,[10],inactive
CC12CCC(CC1)C(C)(C)O2,max response,[1],-6.73%
same,max response,[2],10.3% (inactive)
same,activity change % (negative = inhibition),[3],18.1% (inactive)
same,Potency,[4],inactive
same,Potency,[9],inactive
same,Potency,[5],inactive
